# Measurements reported in ChEMBL document CHEMBL5606460, “ASAP - DENV-2 NS2B-NS3 protease fluorescence single point” (2024).
# The whole screen tested about 2,000 compounds, of which about 110 (5.5%) showed an effect of 50% or more. Only a selection was taken, and strong results are over-represented in it overall.
# Biological target: Genome polyprotein (dengue virus type 2) (UniProt P29990)
# [1] = Thailand/16681/1984, Concentration 25.0 uM, Number of replicates 1.0
structure (smiles),measurement,setting,value
C[C@H](NC(=O)C1CCN(c2ccc(C=O)cc2)CC1)c1ccc(Br)cc1,inhibition,[1],12.7%
O=C(N[C@@H](C(=O)NC1CCNCC1)c1ccc(OCc2ccccc2)cc1)OCc1ccccc1,inhibition,"Thailand/16681/1984, Concentration 49.5 uM, Number of replicates 2.0, Standard deviation 0.04752487067458113 %",-0.225%
same,inhibition,"Thailand/16681/1984, Concentration 99.01 uM, Number of replicates 2.0, Standard deviation 0.6611370067327399 %",-0.49%
same,inhibition,"Thailand/16681/1984, Concentration 198.0 uM, Number of replicates 2.0, Standard deviation 1.22541945186685 %",2.06%
CNc1ccccc1C(=O)Nc1cccc2c(CO)cc(C)nc12,inhibition,"Thailand/16681/1984, Concentration 49.95 uM, Number of replicates 2.0, Standard deviation 1.7606224720878931 %",-0.213%
same,inhibition,"Thailand/16681/1984, Concentration 99.9 uM, Number of replicates 2.0, Standard deviation 1.1796035516056886 %",2.15%
Cc1cc(N)c2cccc(F)c2n1,inhibition,"Thailand/16681/1984, Concentration 49.95 uM, Number of replicates 2.0, Standard deviation 2.207074007413848 %",-9.77%
same,inhibition,"Thailand/16681/1984, Concentration 99.9 uM, Number of replicates 2.0, Standard deviation 2.035147234269057 %",-9.31%
Cn1cc(NC(=O)c2ccccc2C(F)(F)F)c(-c2ccc(N)nc2)n1,inhibition,"Thailand/16681/1984, Concentration 49.5 uM, Number of replicates 2.0, Standard deviation 0.02318042950620363 %",-3.62%
same,inhibition,"Thailand/16681/1984, Concentration 99.01 uM, Number of replicates 2.0, Standard deviation 0.5795125921164253 %",-3.54%
same,inhibition,"Thailand/16681/1984, Concentration 198.0 uM, Number of replicates 2.0, Standard deviation 2.685074924440845 %",-2.16%
O=C(c1ccc2c(c1)B(O)OC2)N1CCN[C@H](c2ccc(Cl)cc2)C1,inhibition,"Thailand/16681/1984, Concentration 49.5 uM, Number of replicates 2.0, Standard deviation 1.1051975895382533 %",-1.33%
same,inhibition,"Thailand/16681/1984, Concentration 99.01 uM, Number of replicates 2.0, Standard deviation 0.5109273627094355 %",-1.22%
same,inhibition,"Thailand/16681/1984, Concentration 198.0 uM, Number of replicates 2.0, Standard deviation 0.04393612974415127 %",-0.309%
Cc1n[nH]cc1-c1ccccc1C(=O)Nc1cnn(C)c1,inhibition,"Thailand/16681/1984, Concentration 49.5 uM, Number of replicates 2.0, Standard deviation 1.4825862030761958 %",-4.22%
same,inhibition,"Thailand/16681/1984, Concentration 99.01 uM, Number of replicates 2.0, Standard deviation 3.6856999240165664 %",-5.61%
same,inhibition,"Thailand/16681/1984, Concentration 198.0 uM, Number of replicates 2.0, Standard deviation 2.662860479629087 %",-5.61%
Cc1ccc(NC(=O)C2CCN(c3ccc(C=O)cc3)CC2)cc1Br,inhibition,[1],8.71%
CC(C)Cn1cccc(C(=O)Nc2ccncc2C(F)(F)F)c1=O,inhibition,"Thailand/16681/1984, Concentration 49.5 uM, Number of replicates 2.0, Standard deviation 5.23322293563183 %",-3.89%
same,inhibition,"Thailand/16681/1984, Concentration 99.01 uM, Number of replicates 2.0, Standard deviation 0.16283923825626637 %",-4.73%
same,inhibition,"Thailand/16681/1984, Concentration 198.0 uM, Number of replicates 2.0, Standard deviation 1.971758036933884 %",-6.94%
O=Cc1ccc(N2CCC(C(=O)N3CCN(C(=O)[C@H]4COc5ccccc5O4)CC3)CC2)cc1,inhibition,[1],13%
NCc1cccc(NC(=O)[C@H]2CC(F)(F)CN2C(=O)OCc2ccccc2)c1,inhibition,"Thailand/16681/1984, Concentration 49.5 uM, Number of replicates 2.0, Standard deviation 3.8817212285914895 %",-3.13%
same,inhibition,"Thailand/16681/1984, Concentration 99.01 uM, Number of replicates 2.0, Standard deviation 4.048573795130085 %",-2.21%
same,inhibition,"Thailand/16681/1984, Concentration 198.0 uM, Number of replicates 2.0, Standard deviation 4.090127173867097 %",-1.49%
O=Cc1ccc(N2CCC(C(=O)N(Cc3ccco3)Cc3cccs3)CC2)cc1,inhibition,[1],11%
Cc1cc(CO)c2cccc(NC(=O)c3ccc(N)nn3)c2n1,inhibition,"Thailand/16681/1984, Concentration 49.95 uM, Number of replicates 2.0, Standard deviation 1.176901179972867 %",11%
same,inhibition,"Thailand/16681/1984, Concentration 99.9 uM, Number of replicates 2.0, Standard deviation 1.886285239678155 %",19.5%
C[C@@H](Cc1ccc(C(F)(F)F)cc1)NC(=O)C1CCN(c2ccc(C=O)cc2)CC1,inhibition,[1],8.27%
O=Cc1ccc(N2CCC(C(=O)NCC34CC5CC(CC(C5)C3)C4)CC2)cc1,inhibition,[1],11.8%
c1ccc2[nH]c(CN3CC[C@H](c4c[nH]c5ccccc45)C3)cc2c1,inhibition,"Thailand/16681/1984, Concentration 49.5 uM, Number of replicates 2.0, Standard deviation 0.7608740215940771 %",4.51%
same,inhibition,"Thailand/16681/1984, Concentration 99.01 uM, Number of replicates 2.0, Standard deviation 0.30587350380986955 %",4.39%
same,inhibition,"Thailand/16681/1984, Concentration 198.0 uM, Number of replicates 2.0, Standard deviation 0.6449469231287406 %",3.06%
Cc1c(Br)cnc(NC(=O)C2CCN(c3ccc(C=O)cc3)CC2)c1[N+](=O)[O-],inhibition,[1],13.3%
Cc1nn(Cc2nnc(C(C)C)o2)cc1C1CCNCC1,inhibition,"Thailand/16681/1984, Concentration 49.5 uM, Number of replicates 2.0, Standard deviation 1.2271984598057826 %",-1.09%
same,inhibition,"Thailand/16681/1984, Concentration 99.01 uM, Number of replicates 2.0, Standard deviation 0.3137269789739955 %",-1.28%
same,inhibition,"Thailand/16681/1984, Concentration 198.0 uM, Number of replicates 2.0, Standard deviation 0.585185347191749 %",-1.14%
O=Cc1ccc(N2CCC(C(=O)N3CCN(c4ncccn4)CC3)CC2)cc1,inhibition,[1],13.4%
O=C(N[C@H]1CCOC1)c1cc(Cl)ccc1NS(=O)(=O)c1ccc(Oc2ccccc2Cl)cc1,inhibition,"Thailand/16681/1984, Concentration 49.5 uM, Number of replicates 2.0, Standard deviation 0.8156312071794307 %",64.1%
same,inhibition,"Thailand/16681/1984, Concentration 99.01 uM, Number of replicates 2.0, Standard deviation 0.42939613872644544 %",63.6%
same,inhibition,"Thailand/16681/1984, Concentration 198.0 uM, Number of replicates 2.0, Standard deviation 0.707503298737338 %",53%
O=C(NC[C@H]1CCOC1)c1cc(Cl)ccc1NS(=O)(=O)c1ccc(Oc2ccccc2Cl)cc1,inhibition,"Thailand/16681/1984, Concentration 49.5 uM, Number of replicates 2.0, Standard deviation 2.9570930238802475 %",78.1%
same,inhibition,"Thailand/16681/1984, Concentration 99.01 uM, Number of replicates 2.0, Standard deviation 0.09728436725720986 %",83.4%
same,inhibition,"Thailand/16681/1984, Concentration 198.0 uM, Number of replicates 2.0, Standard deviation 0.16101849440059574 %",79%
O=S(=O)(NC1CCCCC1)c1ccc(Oc2ccccc2Cl)cc1,inhibition,"Thailand/16681/1984, Concentration 49.5 uM, Number of replicates 2.0, Standard deviation 1.7919780415060578 %",0.164%
same,inhibition,"Thailand/16681/1984, Concentration 99.01 uM, Number of replicates 2.0, Standard deviation 2.26588512977007 %",2.51%
same,inhibition,"Thailand/16681/1984, Concentration 198.0 uM, Number of replicates 2.0, Standard deviation 2.2194744531827233 %",5.38%
Cc1cc(CN)c2cccc(Cl)c2n1,inhibition,"Thailand/16681/1984, Concentration 49.95 uM, Number of replicates 2.0, Standard deviation 5.413623438036859 %",-7.74%
same,inhibition,"Thailand/16681/1984, Concentration 99.9 uM, Number of replicates 2.0, Standard deviation 5.696602605148216 %",-7.99%
